An excerpt weighted towards active compounds, which were near 6% of everything screened.
D1 ag – human D1 receptor agonism. P21728. HEK293 T-REx D1 cells, calcium flux, agonist mode. activation, % at 2 µM. hit rate 1% among 360,000. AID 504660; in the data active = activation above about 30%; also: 0% is about no effect
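Tetracycline-induced HEK293 TREx D1 cells, force-coupled to calcium signalling, were dye-loaded with a no-wash calcium kit. Compound was pin-added after a 10 s baseline. Fluorescence was read kinetically at 1 cycle/s for 180 s, with calcium rises flagged as agonism.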
D3 antag – antagonists of human D3 dopamine receptor. D3R cells, DiscoveRx beta-arrestin luminescence, antagonist mode; stronger effect = lower value. max response, negative = inhibition, %. hit rate 2.5% among 360,000; in the data active = max response below about -50%; inconclusive = no clear call, values can overlap the other calls; also: % is scaled to controls: 0 for no effect and ±100 for the full control effect
Target sequence (P35462 whole entry, looked up): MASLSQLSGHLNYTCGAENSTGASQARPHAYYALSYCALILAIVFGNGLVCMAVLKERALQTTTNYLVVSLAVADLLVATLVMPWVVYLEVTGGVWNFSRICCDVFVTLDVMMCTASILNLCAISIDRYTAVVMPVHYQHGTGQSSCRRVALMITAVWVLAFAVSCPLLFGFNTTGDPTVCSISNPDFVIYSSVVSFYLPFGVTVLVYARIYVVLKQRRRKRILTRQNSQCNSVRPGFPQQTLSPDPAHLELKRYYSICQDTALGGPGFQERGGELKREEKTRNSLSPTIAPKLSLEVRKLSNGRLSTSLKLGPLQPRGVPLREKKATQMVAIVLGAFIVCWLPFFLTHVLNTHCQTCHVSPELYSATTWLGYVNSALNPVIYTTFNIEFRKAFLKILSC
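Cells plated overnight at 1500 cells/well, then exposed to library compounds with dopamine controls for 90 minutes at 37 degrees C. DiscoveRx reagent added for 30–60 minutes at room temperature; luminescence read, quantitative HTS format.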
D3 ag – D3 dopamine receptor (human) agonism. P35462. D3R DiscoveRx beta-arrestin cells, luminescence, 90 min. max activation, %. hit rate 0.58% among 410,000; in the data active = max activation above about 30%; also: 0% is about no effect
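Agonist mode: compounds and dopamine controls were applied to plated cells for 90 min at 37 degrees C after an overnight attachment at 1500 cells/well. Luminescent read-out followed 30 - 60 minutes at room temperature with DiscoveRx detection reagent.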
D1 PAM – potentiators of human D1 dopamine receptor; P21728; HEK293 TREx D1 cells, calcium flux, dopamine EC20 potentiation; potentiation, % at 10 µM; hit rate 0.036% among 360,000; AID 504651; in the data active = potentiation above about 30%; also: 0% is about no effect
D1 antag – human D1 dopamine receptor antagonism. HEK293 TREx D1 cells, calcium flux, dopamine EC80; stronger effect = lower value. activity change, negative = inhibition, % at 10 µM. hit rate 3.2% among 360,000. AID 504652; in the data active = activity change below about -30%; also: % is scaled to controls: 0 for no effect and ±100 for the full control effect
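Tetracycline-induced HEK293 Trex D1 cells, force-coupled to calcium, dye-loaded; compounds added and read 180 s, then EC80 dopamine added and calcium flux tracked kinetically another 180 s.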
* marks the source's active call; other numbers are inactive results; ? = inconclusive; / = no result given; ! = not confirmed by another sample.

SMILES | D1 ag | D3 antag | D3 ag | D1 PAM | D1 antag
Oc1c(C(c2ccccc2Cl)N2CCC(O)CC2)sc2nc(-c3ccco3)nn12 (stereo not drawn) | -0.6 | / | -11.9 | 4.2 | /
CC1(C)CC(=O)C(C=Nc2cccnc2/N=C/C2=C(O)CC(C)(C)CC2=O)=C(O)C1 | 7.2 | -143.1* | -46.3 | -4.0 | 16.1
CCOC(=O)Cc1csc(NC(=O)c2sc3nc4c(C)cc(C)cc4cc3c2N)n1 | 85.5* | -24.9 | 0.9 | -3.2 | 2.3
CN(CC(=O)NCC(=O)Nc1ccc(F)cc1)CC(=O)Nc1ccc(Cl)c(C(F)(F)F)c1 | / | -19.4 | -13.7 | / | /
Cc1cccc(-c2nc(SCCCOc3ccc(Cl)c(C)c3)n3[nH]c(=O)cc3n2)c1 | 1.6 | / | 0.3 | -1.2 | 1.1
O=C(COc1ccccc1-c1nc(-c2ccccc2)no1)Nc1cccc([N+](=O)[O-])c1 | -0.9 | / | 15.0 | -2.0 | -11.2
COc1cccc(NC(=O)C2(C)CCCN2C(=O)C(C)C)c1OC (stereo not drawn) | / | 6.9 | 75.4* | / | /
Cc1ccc2c(CNCCc3ccco3)c(C(=O)O)n(Cc3ccc(F)cc3)c2c1 | 0.3 | / | -5.1 | -2.9 | 3.7
CCC(=O)c1ccccc1OCCN1CCN(CC)CC1 | 4.6 | -24.5 | 0.3 | -3.6 | -5.2
Cc1cccc(NC(=O)COC(=O)c2ccc3nc(C)c(C)nc3c2)c1 | / | -57.9* | -1.2 | / | /
CCOC(=O)c1cccc(NC(=O)c2cc(-c3ccc(Cl)s3)nc3ccccc23)c1 | 4.6 | / | -9.8 | 0.2 | -14.6
O=C(CCCN1CCOC(c2ccccc2)C1)c1ccc(F)cc1 (stereo not drawn) | 0.8 | -85.8* | -26.5 | -7.3 | -27.5
CCCCOc1ccc(C(=O)CCN2CCOCC2)cc1 | 9.8 | ? | -10.1 | -8.0 | -34.4*
COc1cc(/C=C2\SC(=Nc3ccccc3)NC2=O)cc(Cl)c1O | 156.6* | ? | -7.6 | -2.2 | 5.3
CCCCCn1c(=O)[nH]c2cc(C(=O)N3CCN(c4cccc(C)c4)C(C)C3)ccc2c1=O (stereo not drawn) | 5.1 | / | 16.4 | 1.4 | -13.2
CCN1CCN(c2cc(C)c3cc(NC(=O)c4cccc(Cl)c4)ccc3n2)CC1 | 4.2 | / | -26.2 | -0.9 | 6.7
COc1cccc(NC(=O)C(OC(=O)CNC(=O)c2ccccc2)c2ccccc2)c1 (stereo not drawn) | -0.9 | / | / | 6.8 | 18.8
CCc1cc(C(=O)NNC(=S)Nc2cccc(C)c2)cs1 | -2.3 | -101.3* | -7.5 | -6.0 | 6.4
Cc1ccc2c(c1)N(C(=O)N1CCC(C(=O)NCc3ccccc3C)CC1)CC(C)O2 (stereo not drawn) | -0.3 | / | -3.8 | -1.2 | -5.1
Cc1ccc2c(c1)C(=O)CC1(CCC(C(C)(C)C)CC1)O2 (stereo not drawn) | 3.9 | 13.2 | 9.2 | -1.8 | -31.0*
COc1cccc(OC)c1C(=O)Nc1ccc(S(=O)(=O)Nc2nccc(C)n2)cc1 | 0.9 | / | 2.8 | -3.4 | -4.7
Cc1cc(NC(=O)C(C)(C)Oc2ccc(Cl)cc2)cc(-c2nc3ncccc3o2)c1O | -0.2 | / | 0.5 | -4.0 | -12.5
C[C@]1(O)CC(=O)C=C[C@H]1Nc1ccccc1 | / | -51.7* | -21.0 | / | /
Cc1ccc2nc(SCc3ccc([N+](=O)[O-])cc3)[nH]c2c1 | 2.9 | -18.9 | 10.1 | -4.8 | -35.3*
CC1(C)C=Cc2c(ccc3c2OC[C@H](c2ccc(O)cc2O)C3)O1 | -1.1 | 22.1 | 15.2 | 5.5 | -25.0
SMILES | D1 ag | D3 antag | D3 ag | D1 PAM | D1 antag
O=C(CN1CCCCC1)Nc1ccc(F)c(Cl)c1 | 9.4 | -58.3* | -2.9 | -4.6 | 2.9
COc1ccc(NC(=O)NCCCN2CCc3ccccc3C2)cc1 | 0.2 | -108.4* | -12.1 | -7.6 | 17.6
COc1ccc(OC)c(C=Nc2ccccc2-c2nc3ccccc3[nH]2)c1 | -0.5 | -16.7 | 3.4 | 2.9 | -0.8
COc1ccccc1-c1noc(-c2ccc(NCc3cccnc3)c([N+](=O)[O-])c2)n1 | 0.8 | / | 2.6 | -3.5 | -19.3
O=C(CNC(=S)NC(=O)c1ccccc1Br)c1ccccc1 | 0.2 | -12.0 | 0.9 | 4.1 | 0.9
Cc1ccc(OCCCCN2CCC(C)CC2)c(Br)c1 | 21.5 | -95.6* | -25.0 | -6.6 | -28.3
CCc1ccc(CNC(=O)COc2cc(=O)n(CC)c3ccccc23)cc1 | -0.5 | / | -30.3 | 0.2 | 10.0
Cc1ccc(NC(=O)N2CCC(C(=O)c3ccc(F)cc3)CC2)cc1 | 3.8 | 5.9 | -4.4 | -6.7 | 17.2
Cc1cc(NCc2ccccc2)c2ccccc2n1 | 6.4 | 4.2 | -7.2 | -2.0 | -13.4
Cc1ccc(NC(=O)Cn2c(=O)n(Cc3nc(-c4ccccc4)no3)c(=O)c3cc4c(cc32)OCO4)cc1C | 1.8 | / | -24.5 | 2.0 | 0.3
CCC(=O)NC(c1ccc(Br)o1)c1cc(Cl)c2cccnc2c1O (stereo not drawn) | 88.8* | / | / | 4.0 | 15.0
CC(O)(c1cccc(F)c1)c1nc(/C=C/c2ccccc2)cs1 (stereo not drawn) | / | -87.9* | -17.8 | / | /
CCCN1CCN(C(=O)Cn2ncc3c4ccccc4n(Cc4cccc(Cl)c4)c3c2=O)CC1 | 1.2 | / | -9.1 | 1.6 | -5.0
COc1ccc(CN2C(=O)N(c3cccc(C)c3)C(=O)C2CC(=O)Nc2ccc(F)cc2)cc1OC (stereo not drawn) | 0.0 | / | -7.0 | -2.5 | -15.9
O=C(Cn1[nH]c(=O)c2ccccc2c1=O)NC1CCCCCC1 | -0.5 | 3.9 | -0.4 | 0.5 | -0.5
C=CCNC(=O)c1ccc(C2SCC(=O)N2Cc2ccccc2)cc1 (stereo not drawn) | 0.7 | -5.8 | 0.3 | -6.7 | -1.7
CC(C)C(C(=O)Nc1ccncc1)c1ccc(Cl)cc1 (stereo not drawn) | 50.8* | -18.8 | 5.6 | 0.2 | -7.1
OC1CCCN(CC(O)COC(c2ccccc2)c2ccccc2)C1 (stereo not drawn) | 3.4 | 2.8 | -3.7 | -1.9 | 0.7
O=C(c1ccc([N+](=O)[O-])cc1)N1CCN(c2ccc(Nc3ccccc3)nn2)CC1 | -3.5 | / | 10.8 | -1.6 | /
C/C(=N\NC(=O)c1cccc(Br)c1)c1ccccn1 | 2.0 | -52.8* | -8.1 | 2.8 | 1.4
Cc1ccc(C(=O)OCn2ncc(Cl)c(Cl)c2=O)cc1 | 12.9 | -50.7* | -7.6 | -7.7 | -47.6*
O=c1c2c3c(sc2n(Cc2cc(=O)n4ccccc4n2)c(=O)n1-c1ccccc1)CCC3 | -1.5 | / | 0.2 | 1.1 | -3.9
Cn1cnc([N+](=O)[O-])c1S(=O)(=O)c1cccc(Cl)c1 | 0.8 | -92.1* | -12.5 | -4.2 | 7.3
CC(=O)N(/N=C1\Sc2ccccc2C1=O)c1ccccc1C | 1.9 | -4.2 | 7.5 | -4.3 | 7.7
Cc1[nH]c2ccccc2c1CN1CCN(c2ccccn2)CC1 | 6.0 | -66.6* | -27.2 | -8.6 | 2.9
COc1cc(NC(=O)CC(c2ccc(C)cc2)N2Cc3ccccc3C2=O)cc(OC)c1 (stereo not drawn) | 5.1 | / | -7.2 | -2.5 | -8.5
CCc1ccc(-c2cc(C)no2)cc1S(=O)(=O)N1CCCN(Cc2ccc(F)cc2)C1 | 6.7 | -16.6 | -8.8 | -4.2 | -31.3*
